Assay [1] can be described thus: optical density shifts of acrAB sulA E. coli – strain DRC41, OD650, 48 h, E. coli filamentation inducer project, primary screen (AID 1152).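 Also: E. coli MC1000 strain DRC41 lacking acrAB efflux pump and sulA.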 The note with it: higher = more signal, called active from +8 up or from −8 down.
Assay [2] in a line: probe aLefty1 binding on compound microarray – biochemical, small-molecule microarray, 635/667 nm fluorescence, primary screen (AID 1153).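 Also: score merges spot fluorescence with signal-to-noise ratio from the scanned slide images.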 The note with it: higher = more signal.
Assay [3] in a line: plasmodial surface anion channel blockers, osmotic lysis – cell-based, P. falciparum Indochina, OD700, 1 h, primary screen (AID 1154). The conditions noted are these: P. falciparum Indochina infected RBC osmotic lysis, higher = more signal, called active from +8 up or from −8 down.
Assay [4] can be described thus: plasmodial surface anion channel blockers, osmotic lysis – cell-based, P. falciparum Indochina, OD700, 2 h, primary screen (AID 1155).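 Also: lysis reports solute entry through the parasite surface anion channel PSAC.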 The conditions noted are these: P. falciparum Indochina infected erythrocytes, higher = more signal, called active from +8 up or from −8 down.
Assay [5] in a line: changes in parasitized red cell lysis, either direction – P. falciparum Indochina, OD700, 3 h, PSAC antagonist project, primary screen (AID 1156). The note with it: P. falciparum-infected erythrocytes, osmotic lysis, higher = more signal, called active from +8 up or from −8 down.
The nature of assay [6]: plasmodial surface anion channel blockers, osmotic lysis – cell-based, P. falciparum Indochina, OD700, 18 h, primary screen (AID 1157). The note with it: P. falciparum Indochina infected erythrocytes, osmotic lysis OD700, 18 h; higher = more signal, called active from +8 up or from −8 down.
The nature of assay [7]: S6 kinase pathway phospho-S6 level changes – cell-based, A549, cytoblot, luminescence, serum-stimulated, primary screen (AID 1158).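 Also: serum-stimulated A549 lung adenocarcinoma cells; signal is phosphorylated S6 detected by cytoblot immunostaining with HRP secondary.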 The conditions noted are these: 5 h, higher = more signal.
The target in assay [8] is NADPH oxidase 2 (Homo sapiens) (UniProt P04839). The assay is described as follows: compounds shifting NOX2 Amplex Red fluorescence – cell-based, HEK293-NOX2, PMA-stimulated, NOX inhibitor project, primary screen (AID 1159). Also: test concentration not given here. The conditions noted are these: 45 min, higher = more signal, called active from +8 up or from −8 down.
Sequence of NADPH oxidase 2 (Homo sapiens) (P04839 whole entry, looked up): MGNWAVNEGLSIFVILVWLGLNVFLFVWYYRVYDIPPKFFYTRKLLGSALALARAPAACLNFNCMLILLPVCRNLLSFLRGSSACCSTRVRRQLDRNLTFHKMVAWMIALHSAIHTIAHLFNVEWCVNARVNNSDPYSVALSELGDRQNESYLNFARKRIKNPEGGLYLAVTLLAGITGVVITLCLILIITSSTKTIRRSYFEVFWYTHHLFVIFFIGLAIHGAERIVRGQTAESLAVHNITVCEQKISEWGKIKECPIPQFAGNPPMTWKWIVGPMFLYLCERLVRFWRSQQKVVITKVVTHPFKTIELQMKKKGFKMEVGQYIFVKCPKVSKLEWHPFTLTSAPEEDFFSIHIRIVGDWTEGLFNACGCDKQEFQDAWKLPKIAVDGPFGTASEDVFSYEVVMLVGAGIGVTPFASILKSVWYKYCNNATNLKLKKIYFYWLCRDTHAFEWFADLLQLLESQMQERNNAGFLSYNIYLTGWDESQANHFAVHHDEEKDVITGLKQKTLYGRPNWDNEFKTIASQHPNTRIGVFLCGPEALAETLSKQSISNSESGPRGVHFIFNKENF
In assay [9] the target is NADPH oxidase 4 (Homo sapiens) (UniProt Q9NPH5). In words: compounds shifting NOX4 Amplex Red fluorescence – cell-based, HEK293-NOX4, tetracycline-induced, NOX inhibitor project, primary screen (AID 1160). The conditions noted are these: HEK293-NOX4, Amplex Red H2O2 fluorescence, 45 min; higher = more signal, called active from +8 up or from −8 down.
Sequence of NADPH oxidase 4 (Homo sapiens) (Q9NPH5 whole entry, looked up): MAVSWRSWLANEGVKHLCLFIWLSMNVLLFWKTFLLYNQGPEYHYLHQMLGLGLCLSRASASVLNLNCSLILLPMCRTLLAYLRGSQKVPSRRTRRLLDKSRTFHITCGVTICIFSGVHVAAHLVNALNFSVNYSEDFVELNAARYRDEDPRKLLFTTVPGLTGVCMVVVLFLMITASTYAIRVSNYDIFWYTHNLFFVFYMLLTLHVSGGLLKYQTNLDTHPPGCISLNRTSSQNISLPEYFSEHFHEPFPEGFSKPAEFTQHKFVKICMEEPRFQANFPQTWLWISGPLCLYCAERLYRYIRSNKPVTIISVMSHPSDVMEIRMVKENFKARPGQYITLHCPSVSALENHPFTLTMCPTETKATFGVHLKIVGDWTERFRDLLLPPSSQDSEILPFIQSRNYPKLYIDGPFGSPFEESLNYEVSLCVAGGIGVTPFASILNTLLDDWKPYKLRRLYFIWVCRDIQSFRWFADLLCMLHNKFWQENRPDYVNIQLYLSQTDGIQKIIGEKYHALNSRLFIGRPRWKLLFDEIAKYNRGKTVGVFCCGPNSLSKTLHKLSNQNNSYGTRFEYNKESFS
Assay [10] addresses NADPH oxidase 5 (Homo sapiens) (UniProt Q96PH1). The assay is described as follows: compounds shifting NOX5 Amplex Red fluorescence – cell-based, HEK293-NOX5, NOX inhibitor project, primary screen (AID 1161). The conditions noted are these: HEK293-NOX5, ionomycin, 45 min, higher = more signal.

Active and inactive are the calls of the source.

Consider 11 compounds from PubChem BioAssay.

Sequence of NADPH oxidase 5 (Homo sapiens) (Q96PH1 whole entry, looked up): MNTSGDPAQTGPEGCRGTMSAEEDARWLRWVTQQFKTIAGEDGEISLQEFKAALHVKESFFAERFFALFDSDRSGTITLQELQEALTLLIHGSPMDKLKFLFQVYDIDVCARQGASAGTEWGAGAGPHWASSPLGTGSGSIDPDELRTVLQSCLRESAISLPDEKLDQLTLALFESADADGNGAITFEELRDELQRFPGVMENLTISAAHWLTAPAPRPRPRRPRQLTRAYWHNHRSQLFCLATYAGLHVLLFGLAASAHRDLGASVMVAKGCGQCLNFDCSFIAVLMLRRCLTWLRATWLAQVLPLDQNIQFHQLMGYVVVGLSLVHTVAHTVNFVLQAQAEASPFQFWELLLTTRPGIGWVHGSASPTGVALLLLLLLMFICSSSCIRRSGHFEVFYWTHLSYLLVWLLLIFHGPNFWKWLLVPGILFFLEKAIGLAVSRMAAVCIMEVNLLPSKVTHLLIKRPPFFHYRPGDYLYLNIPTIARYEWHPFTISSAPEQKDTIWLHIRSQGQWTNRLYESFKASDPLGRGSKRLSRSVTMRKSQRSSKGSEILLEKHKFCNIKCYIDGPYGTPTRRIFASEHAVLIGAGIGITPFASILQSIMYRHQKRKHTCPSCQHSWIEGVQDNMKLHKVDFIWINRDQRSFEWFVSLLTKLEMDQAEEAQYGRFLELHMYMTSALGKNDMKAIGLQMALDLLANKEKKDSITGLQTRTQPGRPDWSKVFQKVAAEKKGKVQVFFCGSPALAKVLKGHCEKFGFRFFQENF

With `O=C1C[C@@](C(=O)NCC(F)(F)F)(c2ccc([N+](=O)[O-])cc2)[C@@H](c2ccc(CO)cc2I)N1CC12CC3CC(CC(C3)C1)C2`, the z-score is 0.662 (inactive) in assay [1]; 22.4 (active) in [3]; 5.06 (inactive) in assay [4]; -0.0836 (inactive) in assay [5]; 0.69 (inactive) in assay [6]; 2.26 in assay [7]. Further, the figures for the z-score in assay [8], in [9] and in assay [10] were 1 (inactive), -0.564 (inactive) and 0.733, respectively. Moreover, in assay [2], the composite z-score was 0.383.
As for `COC(=O)[C@@]1(Cc2ccc(F)cc2)[C@H]2c3cc(C(=O)N4CCCC4)n(CCc4c[nH]c5cc(F)ccc45)c3C[C@H]2CN1C(=O)c1ccccc1`, the z-score in [1] is -1.22 (inactive); in [3], 1.76 (inactive); in assay [4], 0.456 (inactive); in [5] it was 1.86 (inactive); in [6], 0.984 (inactive); in assay [7] it was 0.593. For the same compound, the z-score in assay [8] is 0.361 (inactive); in [9] it was 1.9 (inactive); in assay [10], 2.01. In [2], this compound registered a composite z-score of 0.429.
Regarding `COC(=O)[C@]1(Cc2ccccc2N=[N+]=[N-])N=C(c2ccc(OCCCO)cc2)O[C@@H]1c1ccccc1CN=[N+]=[N-]`, the z-score was -1.01 (inactive) in assay [1]; 22.2 (active) in [3]; 9.37 (active) in [4]; -0.732 (inactive) in assay [5]; 2.26 (inactive) in assay [6]; 0.76 in [7]. In addition, the z-score in [8] was -2.97 (inactive); in assay [9] it was 0.167 (inactive); in assay [10], -2.43. The same compound displayed a composite z-score in assay [2] of -0.0012.
As to `COCCOC(=O)N1C(=O)[C@@]2(c3cc(C#CCCO)ccc31)[C@H](c1ccc(O)cc1)N1[C@H](c3ccccc3)[C@H](c3ccccc3)OC(=O)[C@H]1[C@@H]2C(=O)NC[C@H](O)c1ccccc1`, the z-score was 1.49 (inactive) in [1]; 3.31 (inactive) in assay [3]; 1.19 (inactive) in assay [4]; 0.624 (inactive) in assay [5]; 0.555 (inactive) in [6]; 0.0833 in assay [7]. Also, the z-score in assay [8] is 0.878 (inactive); in assay [9], 0.521 (inactive); in assay [10], -0.0839. Also, the composite z-score in assay [2] was -0.218.
On to `COc1ccc(-c2cc3c(c(CCc4ccccc4)n2)[Si](C(C)C)(C(C)C)O[C@H]3c2ccccc2)cn1`, for which the z-score was 0.0534 (inactive) in assay [1]; 4.29 (inactive) in assay [3]; 1.36 (inactive) in assay [4]; -0.449 (inactive) in assay [5]; 0.775 (inactive) in assay [6]; -0.643 in [7]. Further, the z-score in assay [8] was 0.947 (inactive); in assay [9] it was 0.741 (inactive); in assay [10], 0.0862. Moreover, in assay [2], the composite z-score was -0.193.
For `COC(=O)C1(CC(C)C)C=C2C(=C(C)C(=O)C2C)CN1` (stereo not given), the z-score in assay [1] was -1.62 (inactive); in [3], 0.71 (inactive); in assay [4] it was -0.161 (inactive); in [5] it was 0.396 (inactive); in assay [6], 0.421 (inactive); in assay [7] it was -0.164. The z-score is 0.425 (inactive) in assay [8], -1.51 (inactive) in assay [9] and -2.83 in [10]. The compound further displayed a composite z-score in assay [2] of 1.59.
Regarding `CC(C)C(=C=CC[C@H](O)c1cccc(OCCO)c1)C[C@H](O)c1ccccn1`, the z-score in assay [1] is 1.21 (inactive); in [3] it was 7.72 (inactive); in [4] it was 0.631 (inactive); in [5] it was 1.96 (inactive); in [6], 0.626 (inactive); in assay [7], 0.468. In addition, the z-score was -1.57 (inactive) in [8], 0.362 (inactive) in assay [9] and -1.13 in assay [10]. The same compound gave a composite z-score in assay [2] of 0.21.
In the case of `O=C1c2ccccc2[C@](Cc2ccccc2I)(C(=O)NCCN2CCOCC2)[C@H](c2ccc(CO)cc2)N1Cc1ccccc1C(F)(F)F`, the z-score in [1] is -2.6 (inactive); in assay [3] it was 7.91 (inactive); in [4], 1.13 (inactive); in assay [5], 1.59 (inactive); in assay [6] it was 0.65 (inactive); in assay [7], 0.401. Besides, the z-score in assay [8] is -1.06 (inactive); in [9] it was 0.814 (inactive); in [10], 1.15. Besides, in [2], the composite z-score turned out to be 0.284.
In the case of `C=CCC(OC(C)=O)[C@@H]1[C@@H](N(Cc2cccc3ccccc23)C(=O)c2ccc(C)cc2)c2cc(OCCCO)ccc2N1C(=O)Cc1ccc2ccccc2c1` (stereo not given in full), the z-score was 2.62 (inactive) in assay [1]; 0.483 (inactive) in [3]; -0.407 (inactive) in assay [4]; -0.419 (inactive) in [5]; -1.2 (inactive) in assay [6]; 2.14 in assay [7]. Also, the z-score in assay [8] was -2.56 (inactive); in assay [9], 1.08 (inactive); in assay [10], 2.41. Further, the composite z-score in assay [2] was 0.167.
As to `Cc1ccc(S[C@]2(C(=O)NCc3ccccc3)CC(=O)N(Cc3ccccc3C(F)(F)F)[C@@H]2c2ccc(CO)cc2I)cc1`, the z-score is 0.852 (inactive) in assay [1]; 5.8 (inactive) in [3]; 0.943 (inactive) in assay [4]; 0.836 (inactive) in assay [5]; 0.279 (inactive) in assay [6]; 0.316 in [7]. Further, the z-score in [8] is 0.708 (inactive); in assay [9], -1.5 (inactive); in [10], 1.11. The composite z-score in assay [2] was found to be 0.056.
On to `C=C[C@@H](CO)NS(=O)(=O)c1ccc(Br)cc1`, for which the z-score in assay [1] is 3.75 (inactive); in assay [3], -0.398 (inactive); in [4], -0.68 (inactive); in [5], -1.12 (inactive); in [6], -1.81 (inactive); in assay [7], 1.36. In addition, the z-score is 0.908 (inactive) in assay [8], 1.05 (inactive) in [9] and 1.44 in assay [10]. The composite z-score in assay [2] was -0.239.
